# Results: PMC4336329 (PLoS ONE, 2015)
# Out of some 310,000 compounds screened, about 14,000 (4.5%) showed an effect of 50% or more. The effect is printed as a negative number. Many of the other results were omitted from the sample, so strong results are more common in it than they were.
# Target: human ether-à-go-go-related gene (hERG) potassium channel (human, UniProt Q12809)
# Assay: primary screen, population patch clamp on CHO cells stably expressing hERG; higher = less effect of the substance
# 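Also: peak tail current of the secondary pulse compared with the same well before compound.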
# human ether-à-go-go-related gene (hERG) potassium channel, sequence (Q12809 whole entry, looked up): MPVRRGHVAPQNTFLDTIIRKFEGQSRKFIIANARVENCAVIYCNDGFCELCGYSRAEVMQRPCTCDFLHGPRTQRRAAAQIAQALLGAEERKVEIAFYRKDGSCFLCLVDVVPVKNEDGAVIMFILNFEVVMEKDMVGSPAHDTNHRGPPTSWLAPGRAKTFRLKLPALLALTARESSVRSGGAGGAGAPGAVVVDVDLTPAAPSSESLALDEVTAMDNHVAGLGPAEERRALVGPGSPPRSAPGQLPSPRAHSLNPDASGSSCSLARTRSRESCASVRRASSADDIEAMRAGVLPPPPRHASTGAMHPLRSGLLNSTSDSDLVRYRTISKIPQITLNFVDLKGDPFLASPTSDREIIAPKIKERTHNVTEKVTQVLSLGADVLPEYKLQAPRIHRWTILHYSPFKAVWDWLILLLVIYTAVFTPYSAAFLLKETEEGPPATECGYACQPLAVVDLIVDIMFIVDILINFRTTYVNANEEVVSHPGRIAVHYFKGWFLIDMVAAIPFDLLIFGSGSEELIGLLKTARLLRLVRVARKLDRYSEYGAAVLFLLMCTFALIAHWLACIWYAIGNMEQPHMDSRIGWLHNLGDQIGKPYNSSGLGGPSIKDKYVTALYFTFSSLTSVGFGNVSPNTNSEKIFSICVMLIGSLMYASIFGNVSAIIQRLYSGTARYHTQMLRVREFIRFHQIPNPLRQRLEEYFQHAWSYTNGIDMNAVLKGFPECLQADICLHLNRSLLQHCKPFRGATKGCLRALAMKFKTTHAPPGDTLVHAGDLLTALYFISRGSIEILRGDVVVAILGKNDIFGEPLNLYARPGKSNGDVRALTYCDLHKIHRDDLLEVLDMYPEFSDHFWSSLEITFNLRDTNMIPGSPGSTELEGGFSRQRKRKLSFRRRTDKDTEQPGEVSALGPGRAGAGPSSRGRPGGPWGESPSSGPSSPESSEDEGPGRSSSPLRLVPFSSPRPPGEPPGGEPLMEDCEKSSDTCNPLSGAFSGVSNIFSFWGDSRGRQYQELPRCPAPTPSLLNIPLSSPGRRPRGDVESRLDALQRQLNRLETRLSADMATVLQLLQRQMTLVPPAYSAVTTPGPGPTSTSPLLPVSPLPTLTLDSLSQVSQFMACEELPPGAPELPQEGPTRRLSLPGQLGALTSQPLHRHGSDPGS
row,SMILES,"hERG current change (%, negative = inhibition) at 10uM [%]"
1,Fc1cccc(CSc2nnc3ccc(-c4ccncc4)nn23)c1,-60.4
2,Fc1ccc(CSc2ccc3nnc(-c4ccccn4)n3n2)cc1,-87.6
3,COc1cccc(CNc2nc3ccccc3n2CCN2CCCCC2)c1OC,-63.6
4,O=[N+]([O-])c1ccc(N2CCCCC2)cc1,-16.5
5,O=C(c1ccc(-n2ccnc2)cc1)N1CCCC(CO)(Cc2cccc(Cl)c2)C1 (centres unmarked),-60.4
6,Cc1cc(C)nc(SCCCNCc2ccc(Br)cc2)n1.Cl,-36.1
7,CCN1C(=O)C(=C2C=C(C)N(Cc3ccco3)C(C)=C2)C(=O)N(CC)C1=S,-35
8,CC(Cc1cccs1)NC(=O)Nc1ccccc1 (centres unmarked),0.115
9,Cn1c(CNc2ccc(Cl)cc2)nnc1SCCN1CCCCC1,-46.4
10,C/C=C/c1ccc(OCCCCN2C(=O)NC(C)(C)C2=O)c(OC)c1,-7.09
11,O=C(NNC(=O)c1cc(-c2ccc(Cl)cc2Cl)nc2ccccc12)Nc1ccccc1,1.72
12,Cc1cc(C)n(CC(C)NCc2cn[nH]c2-c2ccc(C)c(C)c2)n1 (centres unmarked),-35.7
13,CC(=O)c1ccc(OC(=O)Cc2cccc3ccccc23)cc1,3.13
14,Nc1ccccc1Nc1ccccc1,-13.6
15,CCCN(CC(=O)Nc1ccccc1C)C(=O)/C=C/c1ccc(OCC)c(OC)c1,-46.7
16,CCCCN(CC)C(=O)Cn1cnc2ccc(S(=O)(=O)N3CCC(C)CC3)cc2c1=O,-57
17,CC(C)CN1CCCC(N2CCN(c3cccc(Cl)c3)CC2)C1 (centres unmarked),-21.5
18,O=[N+]([O-])c1ccc(/C=N/Nc2nc(N3CCCC3)nc(N3CCCC3)n2)o1,1.41
19,CN(C)S(=O)(=O)N1CCN(CC(=O)Nc2ccc(Br)cc2)CC1,-49.4
20,Cl.OCCNc1nc2ccccc2n1CCN1CCCCC1,-30.4
21,CCOC(=O)N1CCN(C(=O)C2CCN(C(=O)c3ccc([N+](=O)[O-])cc3)CC2)CC1,-72
22,COC(C(=O)Nc1ccc(F)cc1)c1ccccc1 (centres unmarked),-0.691

row,SMILES,"hERG current change (%, negative = inhibition) at 10uM [%]"
1,O=[N+]([O-])c1ccc(-c2ccc(S(=O)(=O)NCCN3CCCC3)cc2)cc1,-77.7
2,CCOC(=O)c1csc(NC(=O)c2ccc(S(=O)(=O)N(C)C)cc2)n1,-20.9
3,CCOc1ccccc1CN1CCN(Cc2ccon2)CC1CCO (centres unmarked),-42.6
4,COc1ccccc1N1CCN(C(=O)c2cc3cc(F)ccc3[nH]2)CC1,15.8
5,COc1ccccc1OCCn1c(C)c(C=O)c2ccccc21,-2.11
6,CC(=O)Nc1n[nH]c(-c2ccc(C)cc2)c1C,4.49
7,COC(=O)CCNCCSc1nnc(-c2ccco2)n1Cc1ccccc1.O=C(O)C(=O)O,-64.5
8,Cc1ccc(Nc2cc(C)nc(NCc3ccccc3)n2)cc1,-5.08
9,O=C1NC(Cc2ccccc2)c2nc3ccccc3c(=O)n2-c2cc(Cl)ccc21 (centres unmarked),11.4
10,Cn1c(OCc2cccnc2)nc2c1c(=O)n(Cc1ccc(Cl)cc1)c(=O)n2C,-51.1
11,O=C1C(NS(=O)(=O)c2ccc(Cl)cc2)=C(N2CCCCC2)C(=O)c2ccccc21,-13.3
12,CCOc1cc(/C=N/NC(=O)c2nn(C)cc2Br)ccc1OCc1ccccc1,5.59
13,COc1ccc(C2=NN(C(=O)CSc3nc(=O)n4ccc(C)cc4n3)C(c3ccc(C)cc3)C2)cc1 (centres unmarked),5.1
14,Cc1cc(C)nc(N2CCC(C(=O)Nc3ccc4c(c3)CCC4)CC2)n1,17.3
15,COc1ccc(C(=S)N2CCCC2)cc1Br,-7.39
16,O=C(c1ccc([N+](=O)[O-])cc1)N1CCC(Cc2ccccc2)CC1,-73.4
17,OCC[C@H]1C[C@H](O)[C@@H](O)[C@]2(CCc3ccccc3O2)O1,6.41
18,CCC(=O)Nc1ccc(NC(=O)c2cccc3ccccc23)cc1,23.9
19,Cc1ccc(S(=O)(=O)N(C)Cc2cc3ccccc3[nH]c2=O)cc1,-15.7
20,Cc1ccc(C)c(SCC(=O)NNC(=O)c2ccccc2)c1,9.78
21,O=C(NCC1CCN(Cc2ccc(Cl)cc2)CC1)C1CCCN(c2ncnc3c2nc2n3CCCCC2)C1 (centres unmarked),-65.7
22,COc1ccccc1NC(=O)CN1CCC(n2c(C)nc3cc(F)ccc32)CC1,-72.2

row,SMILES,"hERG current change (%, negative = inhibition) at 10uM [%]"
1,COc1ccccc1C(=O)NCc1ccccn1,18.4
2,Cc1ccccc1-n1c(Cc2cccs2)n[nH]c1=S,14.3
3,CCC(=O)Nc1sc2c(c1C(N)=O)CCC2,-15.7
4,C[C@@H](CO)NC(=O)c1ccc2c3n(nc2c1)-c1ccc(Cl)cc1CO3,-1.96
5,COc1ccc(-n2c(Cc3cccn3C)nnc2SCC(=O)Nc2ccc(C)cc2)cc1,-26.4
6,O=C(C[n+]1cc(-c2ccc(Br)cc2)n2c1CCCCC2)c1ccccc1.[Br-],-9.11
7,O=C(CNC(=O)c1ccccc1)OCc1ccc([N+](=O)[O-])cc1,-33.9
8,CCCCCC(C)NC(=O)c1cc(S(=O)(=O)N2CCCCC2)ccc1N1CCOCC1 (centres unmarked),-70.9
9,CN1CCN(c2cc(-c3ccccc3)nc3cc(-c4ccc(F)cc4)nn23)CC1,-14.5
10,CCN(C(=O)COC(=O)c1[nH]c(C)c(C(C)=O)c1C)c1c(N)n(Cc2ccccc2)c(=O)[nH]c1=O,0.295
11,O=[N+]([O-])c1cc(S(=O)(=O)N2CCCC2)ccc1OCCOc1ccccc1,-32.4
12,O=C1c2ccccc2N2C(=O)c3ccccc3C2N1Cc1ccco1 (centres unmarked),-27.4
13,CC1CN(S(=O)(=O)c2ccc(C(=O)Nc3sccc3C(N)=O)cc2)CC(C)O1 (centres unmarked),-10.8
14,COc1ccc(N2CCN(Cc3cc4c(cc3O)CCC4)CC2)cc1,-12.4
15,CCOC(=O)c1ccc(-c2ccc3c(c2)CCC3)nc1C,12.6
16,Cc1ccc(S(=O)(=O)Oc2cccc(/C=N/n3cnnc3)c2)cc1,-49
17,C=CCSc1n[nH]c(-c2cccs2)n1,14.4
18,O=C(CN1CCN(c2ccccc2)CC1)N/N=C/c1cccc(F)c1,4.27
19,Nc1c(C(=O)C2CC2)sc2nc(-c3ccccc3)cc(C(F)(F)F)c12,18.8
20,Cc1cc(C)c2nc(C)cc(Nc3ccc(C(=O)N(C)C)cc3)c2c1,-28.1
21,O=C(CCc1ccccc1)Nc1ncc([N+](=O)[O-])s1,2.96
22,O=C(CSc1ncn[nH]1)NC12CC3CC(CC(C3)C1)C2,-5.91

row,SMILES,"hERG current change (%, negative = inhibition) at 10uM [%]"
1,CSc1ccc(-c2nc(CN(C)C3CCOC3)c(C)o2)cc1 (centres unmarked),-31.4
2,C=CCN1CCN(C(=O)CCc2ccccc2)CC1,13.8
3,COc1ccc(NC(=O)CN(C)CC(=O)Nc2ccc(Cl)cc2[N+](=O)[O-])cc1,-48
4,Cc1nn(CC(=O)NCCCN2CCN(Cc3ccccc3)CC2)c(=O)c2cc(-c3ccccc3)nn12,-70.1
5,CCCCN(C(=O)NC(=O)Nc1cc(C)ccc1C)S(C)(=O)=O,17.9
6,COc1cc(NC(=O)c2ccc(F)cc2)c(OC)cc1Cl,3
7,Cc1ccc(C(=O)OCCc2sc[n+](Cc3ccccc3)c2C)cc1.[Cl-],-70.1
8,CC12CCC(C(=O)N3CCCCCC3)(OC1=O)C2(C)C (centres unmarked),13.1
9,COCCN(Cc1nc(-c2ccc(-c3ccccc3)cc2)oc1C)C(C)C,-71.4
10,CN1CCN(c2ccc(NC(=O)c3ccc4c(c3)OCCO4)cc2Cl)CC1,-81.2
11,S=C(NCc1cccnc1)Nc1cccc2ccccc12,-9.3
12,Cc1ccc(-n2nnnc2SCC(=O)NNC(=O)c2ccco2)c(C)c1,-4.35
13,Cc1noc(C)c1S(=O)(=O)N1CCC(C(=O)O)CC1,-3.88
14,CCN(CC)CCCNC(=O)c1[nH]c(C)c(C(=O)NC2CCCCC2)c1C,12.9
15,Cc1ccc(Nc2ncc3c(n2)CC(C)CC3=O)c(C)c1 (centres unmarked),0.876
16,Cl.c1ccc(NNC2=NCCCCC2)cc1,8.92
17,Cc1cc(C)cc(-n2cnc3cc(C(=O)O)ccc32)c1,2.82
18,Cc1sc2nc(CN3CCOCC3)nc(Oc3ccc(NC(=O)c4ccco4)cc3)c2c1C,-38.9
19,CCCn1c(=NC(=O)c2ccco2)c(C(=O)OCC)cc2c(=O)n3ccccc3nc21,-66.7
20,O=C(COC(=O)c1cccnc1Nc1cccc(C(F)(F)F)c1)NC1CCS(=O)(=O)C1 (centres unmarked),-16.1
